The values that follow come from the supplement of paper PMC10338343.

The subject of experiment [1] is MILI (PIWIL2) piRISC loaded with L1MC piRNA (26 nt). Kind of experiment: pre-steady-state target cleavage rate (min^-1); guide: L1MC piRNA 5'p-UAACUAAAUACUAUGCAAGCUGUAGG; higher = faster piRNA-guided slicing of the target. In short, it runs like this:
(§1)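 The pre-steady-state cleavage rate was calculated from a burst-and-steady-state fit. Data came from Cleave-'n-Seq, in which […] transcribed, DNA-blocked target RNA library was mixed with 1 nM active affinity-purified piRISC carrying one synthetic guide, with or without 500 nM GTSF1 partner protein, in HEPES–potassium acetate buffer at 33 °C for 0–8 or 0–960 min. Uncleaved targets were sequenced and normalised to depth and to weakly complementary targets, three trials were pooled, and k3 was capped at 0.0001 min^-1.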

Experiment [2] concerns EfPiwi piRISC loaded with L1MC piRNA (26 nt). Description: pre-steady-state target cleavage rate (min^-1); auxiliary factor: 500 nM Ephydatia muelleri Gtsf1; guide: L1MC piRNA 5'p-UAACUAAAUACUAUGCAAGCUGUAGG; MIWI and MILI are mouse PIWI proteins and EfPiwi is from a freshwater sponge; tags in brackets are library labels; higher = faster piRNA-guided slicing of the target. In a few lines: as §1
Setting [3] is: auxiliary factor: 500 nM mouse GTSF1.
[4] abbreviates: auxiliary factor: none (no GTSF1).

± gives the standard deviation.

In the case of UCCUCCUACAGCUUGCAUAGUAUUUAGUCA, the “pre-steady-state target cleavage rate” value in experiment [1] (setting [3]) came out at 0.303 ± 0.025; in experiment [1] (setting [4]), 0.00856 ± 0.0028; in experiment [2], 0.00693 ± 0.003.
On to UCCUGGAUGUCCUUGCAUAGUUUUUAGUUA, for which the “pre-steady-state target cleavage rate” value was determined as 0.0125 ± 0.0057 in experiment [1] (setting [3]), 0.00594 ± 0.0021 in experiment [1] (setting [4]) and 0.00455 ± 0.003 in experiment [2].
Take UCCUGGAACUGCUUGGAUAGUAUUUAGUUA: the results for the “pre-steady-state target cleavage rate” value in experiment [1] (setting [3]), in experiment [1] (setting [4]) and in experiment [2] were 0.222 ± 0.013, 0.0109 ± 0.0023 and 0.0527 ± 0.014, respectively.
As for UCCUGGUAGAGCUUGCAUAGUAUUUAGUUA, the “pre-steady-state target cleavage rate” value in experiment [1] (setting [3]) worked out at 0.245 ± 0.015; in experiment [1] (setting [4]) it was 0.00842 ± 0.0022; in experiment [2] it was 0.0138 ± 0.0044.
For the sequence UCCUCCAACAGCUUGCAUAGUUUUUAGUUA, the “pre-steady-state target cleavage rate” value in experiment [1] (setting [3]) stood at 0.0522 ± 0.0087; in experiment [1] (setting [4]) it was 0.00502 ± 0.0021; in experiment [2], 0.0119 ± 0.0041.
On to UCCUGGAACAGGUUGGAUAGUAUUUAGUUA, for which the “pre-steady-state target cleavage rate” value in experiment [1] (setting [3]) worked out at 0.164 ± 0.02; in experiment [1] (setting [4]), 0.00851 ± 0.0024; in experiment [2], 0.00375 ± 0.0014.
UCCUGCUACAGCUAGCAUUGUAUUUAGUUA: the “pre-steady-state target cleavage rate” value was 0.225 ± 0.019 in experiment [1] (setting [3]), 0.007 ± 0.0024 in experiment [1] (setting [4]) and 0.00762 ± 0.0028 in experiment [2].
As for UCCUCCUACUGCUUGCAAAGUAUUUAGUUA, the figures for the “pre-steady-state target cleavage rate” value in experiment [1] (setting [3]), in experiment [1] (setting [4]) and in experiment [2] were 0.138 ± 0.011, 0.00644 ± 0.0018 and 0.0558 ± 0.017, respectively.
Taken in the same sequence, the figures for UCCUGCUACACCUAGCAUAGUAUUUAGUUA were 0.254 ± 0.021, 0.00758 ± 0.0022 and 0.0171 ± 0.0054.
On to UCCUGCUACACGCUUGCAUAGUAUUUAGUUA, for which the “pre-steady-state target cleavage rate” value in experiment [1] (setting [3]) is 0.218 ± 0.032; in experiment [1] (setting [4]), 0.00682 ± 0.0029; in experiment [2], 0.00609 ± 0.0019.
Taken in the same sequence, the figures for UCCUGGAUGAGCUCGCAUAGUAUUUAGUUA were 0.241 ± 0.017, 0.0047 ± 0.0035 and 0.0143 ± 0.0042.
Taken in the same sequence, the figures for UCCUGGAAGAGCUUGCAUAGUAAUUAGUUA were 0.177 ± 0.015, 0.00468 ± 0.0028 and 0.00806 ± 0.0027.
With UCCUGGAUGAGGUUGCAUAGUAUUUAGUUA, the “pre-steady-state target cleavage rate” value in experiment [1] (setting [3]) is 0.129 ± 0.015; in experiment [1] (setting [4]), 0.0136 ± 0.0032; in experiment [2] it was 0.00786 ± 0.0024.
For the sequence UCCUCCUACAGGUUGCAUAGUAUUUAGUUA, the “pre-steady-state target cleavage rate” value stood at 0.264 ± 0.013 in experiment [1] (setting [3]), 0.00924 ± 0.0019 in experiment [1] (setting [4]) and 0.0556 ± 0.013 in experiment [2].
On to UCCUGGAUCUGCUUGCAUAGUAUUUAGUAA, for which the figures for the “pre-steady-state target cleavage rate” value in experiment [1] (setting [3]), in experiment [1] (setting [4]) and in experiment [2] were 0.22 ± 0.014, 0.00457 ± 0.0021 and 0.1 ± 0.038, respectively.
Taken in the same sequence, the figures for UCCUGGAUGGGCUUGCAUAGUAUUUAGUUA were 0.17 ± 0.021, 0.0171 ± 0.0035 and 0.0238 ± 0.0063.
In the case of UCCUGGAACAGCUUGCAUUGUAUUUAGUAA, the entries for the “pre-steady-state target cleavage rate” value in experiment [1] (setting [3]), in experiment [1] (setting [4]) and in experiment [2] were 0.17 ± 0.02, 0.00563 ± 0.0025 and 0.00646 ± 0.0024, respectively.
Regarding UCCUGGUACAGGUUGCAUAGUAUUUAGUUA, the “pre-steady-state target cleavage rate” value in experiment [1] (setting [3]) came out at 0.217 ± 0.022; in experiment [1] (setting [4]), 0.0148 ± 0.004; in experiment [2], 0.0211 ± 0.0053.
As for UCCUGCUACAGCUUGCUUUGUAUUUAGUUA, the “pre-steady-state target cleavage rate” value was 0.183 ± 0.015 in experiment [1] (setting [3]), 0.00494 ± 0.0021 in experiment [1] (setting [4]) and 0.00538 ± 0.003 in experiment [2].
On to “UCCUGGAUGUCCUUGCAUAGUAUUUAGUUU [g2:g19:cont:t1U]”, for which the “pre-steady-state target cleavage rate” value in experiment [1] (setting [3]) was 0.17 ± 0.022; in experiment [1] (setting [4]), 0.0113 ± 0.0024; in experiment [2] it was 0.00601 ± 0.0034.
In the case of UCCUCCAACAGCUAGCAUAGUAUUUAGUUA, the “pre-steady-state target cleavage rate” value in experiment [1] (setting [3]) was 0.25 ± 0.017; in experiment [1] (setting [4]), 0.00537 ± 0.0023; in experiment [2], 0.00798 ± 0.0027.
UCCUGGUACUGCUUGCAUUGUAUUUAGUUA: the “pre-steady-state target cleavage rate” value in experiment [1] (setting [3]) stood at 0.0791 ± 0.015; in experiment [1] (setting [4]), 0.00624 ± 0.0037; in experiment [2] it was 0.00516 ± 0.0027.
Taken in the same sequence, the figures for UCCUGGUACAGCAUGCAUAGUAAUUAGUUA were 0.193 ± 0.025, 0.013 ± 0.0032 and 0.00882 ± 0.0034.
Taken in the same sequence, the figures for UCCUGGUUCAGCUAGCAUAGUAUUUAGUUA were 0.239 ± 0.026, 0.0116 ± 0.0027 and 0.0263 ± 0.0083.
Taken in the same sequence, the figures for UCCUGGAAGAGCUUGCAUAGUAUAUAGUUA were 0.173 ± 0.019, 0.00457 ± 0.0025 and 0.0114 ± 0.0044.
